Source: the supplement of paper PMC5407854, “Inhibitor of ppGalNAc-T3-mediated O-glycosylation blocks cancer cell invasiveness and lowers FGF23 levels” (eLife, 2017)
The full ranking holds about 1,700 compounds; the median of “T3 sensor activation Q score (MG/GFP ratio z-score vs DMSO controls)” is about 0.25, and the highest 2% start at about 1.9. What follows is part of a selection rich in the highest values, with near analogues and random picks from the rest.

test system: ppGalNAc-T3 sensor; experiment: T3 sensor activation Q score (MG/GFP ratio z-score vs DMSO controls) (SD units); higher = more sensor activation (inhibition of ppGalNAc-T3 glycosylation); conditions: HEK293 sensor cells; 10 µM; 6 h
Procedure: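 Cells were treated with compound at 10 uM for 6 h, then MG/GFP ratio was read by flow cytometry (10,000 cells per well, duplicate wells). Q = (R - R_neg)/SD_neg relative to DMSO vehicle controls; the signal rises when the glycosyltransferase is inhibited.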

| Compound | T3 sensor activation Q score |
| --- | --- |
| CC(C)(C)n1nc(C2CC2)cc1NC(=O)Nc1ccccc1 | 0.25 |
| OCCCCc1nccc2c1[nH]c1ccccc12 | 1 |
| Nc1cc(=O)[nH]c2ncnn12 | -0.15 |
| Cc1ccc(N=Nc2c(O)c3ccccc3[nH]c2=O)c(S(=O)(=O)N(C)C)c1 | 0.95 |
| NC(N)=Nc1ccc(N=C(N)N)cc1 | 0.3 |
| COc1cc(Cl)c(CC(=O)c2c[nH]c3ccccc23)cc1OC | 1.05 |
| Oc1ccc(Nc2ccnc3cc(Cl)ccc23)cc1 | 1.1 |
| C=CCNC(=S)N1CCN(c2ccccc2Cl)CC1 | -0.25 |
| COC1C(=O)CCC2(CO2)C1(O)C1(C)OC1CC=C(C)C (stereo not drawn) | -1.6 |
| Nc1ncnc2c([C@@H]3O[C@H](CO)[C@@H](O)[C@H]3O)c[nH]c12 | 0.15 |
| CCOC(=O)/C(C#N)=C1\SS/C(=C(/C#N)C(=O)OCC)S1 | 0.55 |
| CCOc1ccc(NC(=S)NC(=O)c2ccco2)cc1 | -1.05 |
| C=CCNC(=S)NCC | 1.9 |
| CC(C)c1ncc(CO)n1Cc1c(Cl)cccc1Cl | 1.85 |
| Cn1cnc2ncnn2c1=S | -1.2 |
| CCOC(=O)C1(C#N)C(=O)CSC1=Nc1ccccc1Cl (stereo not drawn) | -1.05 |
| N=C(N)n1c(N)nc2ccccc2c1=O | -0.55 |
| CC1(c2ccccc2)O[C@@H]2C[C@H]3[C@@H]4CCC5=CC(=O)C=C[C@]5(C)[C@@]4(F)[C@@H](O)C[C@]3(C)[C@]2(C(=O)CO)O1 (stereo partly drawn) | 3.35 |
| O=C1OC(CN(Cc2ccccc2)Cc2ccccc2)CN1/N=C/c1ccc([N+](=O)[O-])o1 (stereo not drawn) | -0.6 |
| C[C@@H]1O[C@@H](Oc2c(-c3cc(O)c(O)c(O)c3)oc3cc(O)cc(O)c3c2=O)[C@H](O)[C@H](O)[C@H]1O | 0.05 |
| O=C(N(c1ccccc1)c1ccccc1)N(c1ccccc1)c1ccccc1 | 1 |

| Compound | T3 sensor activation Q score |
| --- | --- |
| NC(=O)c1cc(C(N)=O)nc(Cl)n1 | -0.8 |
| CCCSc1ncnc2[nH]ncc12 | 1.45 |
| CN(C)c1ccc(N=Nc2ccccn2)cc1 | -0.95 |
| Cc1cnc(SCc2ccc(Cl)cc2Cl)[nH]c1=O | -0.3 |
| Cn1c(=O)c2c(nc(Cc3ccccc3)n2C)n(C)c1=O | 1.9 |
| Nc1c(Cl)ncnc1NCCO | 0.55 |
| CNC(=O)c1ccccc1Sc1ccc2c(/C=C/c3ccccn3)n[nH]c2c1 | 0.7 |
| COc1cc(NC(C)=O)c2ncccc2c1NC(C)=O | 1.2 |
| O=c1cc(-c2ccccc2)oc2ccc(O)cc12 | 0.15 |
| CN(C)c1ccc(/C=C2/C=C(c3ccc4c(c3)CCCC4)OC2=O)cc1 | 0.9 |
| Cc1cccc(C)c1NC(=O)Nc1ccc(S(N)(=O)=O)cc1 | 1.6 |
| CCOC(=O)c1nn(-c2ccccc2)cc1O | 0.05 |
| c1ccc2[nH]c(-c3ccncc3)nc2c1 | 0.2 |
| CS/C(=N\S(=O)(=O)c1ccccc1)NNC(=O)c1c(-c2c(Cl)cccc2Cl)noc1C | 0.65 |
| O=C(Nc1ccc(O)c(C(=O)O)c1)Oc1ccccc1 | 0.9 |
| Cc1ccncc1C(N)=O | 1.9 |
| NC(=O)Nc1ccc(Nc2ccccc2)cc1 | 0.7 |
| c1ccc(-c2nc[nH]c2-c2ccccc2)cc1 | 0.1 |
| Cc1ccc(S(=O)(=O)N2CC=C(N)N2)cc1 | -0.2 |
| O=C(Nc1ccc2ncccc2c1)Nc1ccc2ncccc2c1 | 0.15 |
| COc1cc2c(c(OC)c1O)C(=O)CO2 | 1.55 |

| Compound | T3 sensor activation Q score |
| --- | --- |
| COc1ccc(OC)c(NC(=O)c2cc3oc4ccccc4c3cc2O)c1 | -1.55 |
| Oc1ccccc1Nc1ccccn1 | 1.75 |
| COc1cccc(/C=C2\CCc3ccccc3C2=O)c1 | -0.1 |
| NC(=O)CCC(C(=O)O)N1C(=O)c2ccc(O)cc2C1=O (stereo not drawn) | -0.1 |
| O=C1OCC/C1=C\NCCCCCCCCN/C=C1\CCOC1=O | 1.2 |
| O=[N+]([O-])c1cccc(-c2nc3ccccc3s/c2=N/O)c1 | 1.3 |
| CC1(C)OC2C(CO)OC(n3cnc4c(=S)nc[nH]c43)C2O1 (stereo not drawn) | 0.4 |
| CCOC(=O)c1cc(-c2ccccc2)nc2ccc(C)cc12 | 0.8 |
| O=C(Nc1cccc2ccccc12)c1ccccc1 | -0.45 |
| CCOC(=O)c1cc2c(OC)c(OC)ccc2c2[nH]cc(C#N)c(=O)c12 | 0.7 |
| Cn1nc(SCc2ccccc2)c(=O)n(C(c2ccccc2)c2ccccc2)c1=O | -0.65 |
| COc1cc2ncnc(Nc3ccc(F)c(Cl)c3)c2cc1OCCCN1CCOCC1 | 1.2 |
| CCOC(=O)Nc1c2ccccc2nc2ccccc12 | -1.8 |
| O=C(c1ccccc1)C1C(c2ccccc2)C1[N+](=O)[O-] (stereo not drawn) | 1.7 |
| CC1=Nc2ccccc2/C1=C\c1c(C)[nH]c2ccccc12 | -0.45 |
| O=C(c1ccc(OCCN2CCCCC2)cc1)c1c(-c2ccc(O)cc2)sc2cc(O)ccc12 | 2.7 |
| Cn1c(CO)cnc1-c1ccccc1 | 0.3 |
| Cc1c(CCO)c(=O)n2n1CCCC2 | -0.55 |
| CC(=O)Nc1ccc2cc3ccc(NC(C)=O)cc3nc2c1 | 0.2 |
| O=S(=O)(c1ccc2c(c1)CCCN2)N1CCC[C@H]2CCCC[C@@H]21 | 0.2 |
| O=C(NN1CCCCC1)NN1CCCCC1 | 1.35 |
